# Records with an inconclusive call do not appear. Activity calls are given as the source filed them. Unless noted, the call rests on the fitted dose curve; in most records, active means well fitted curve in the direction sought with a large enough effect; inconclusive means small, poorly fitted or top-dose-only effect, or another doubt; inactive means no such curve, though single readings can be large; an effect the other way counts as inactive or inconclusive.
# What was measured:
# [1] = biological target: Tyrosine-protein kinase Yes (Homo sapiens) (UniProt P07947); test: qHTS for small molecule inhibitors of Yes1 kinase: Primary Screen (AID 686947); details: Yes1 kinase biochemical qHTS inhibition; series mostly up to 76.9 µM; further: nearly all actives have a fitted effect of over 60% in size; further: potency means the concentration at half of the fitted maximal effect
# Method in brief: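 Yes1 (4 nM) preincubated 20 min with compound, then 60 min room-temperature reaction with 0.1 mM ATP and 0.3 mg/mL poly(E4Y) in pH 7.5 Tris, 10 mM MgCl2. ADP measured by ADP-Glo luminescence, normalised to enzyme/no-enzyme controls.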
# [2] = qHTS for small molecule inhibitors of Yes1 kinase: Counter Assay (AID 686950); details: series mostly up to 76.9 µM;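 further: no kinase present so only ADP-Glo detection of a fixed ADP amount is tested; luminescence from ADP-Glo reporting ADP in a fixed ATP and ADP mixture; 0% = DMSO wells with ATP plus ADP and -100% = ATP-only wells without ADP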
# Method in brief: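 Enzyme-free detection counter-screen: compounds preincubated 20 min in buffer, then 0.08 mM ATP plus 0.02 mM ADP added for 60 min at room temperature; ADP-Glo luminescence. Buffer 50 mM Tris pH 7.5, 10 mM MgCl2, 150 mM NaCl; normalized to ATP+ADP and ATP-only controls.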
# [3] = qHTS profiling for inhibitors of Plasmodium falciparum (3D7) proliferation (AID 743322; call rule not given here;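 further: infected erythrocytes exposed to compound for 72 h before lysis; 100% = DMSO vehicle wells and 0% = 0.29 µM artemisinin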); details: P. falciparum 3D7 proliferation; at 28.7 µM (top of the series)
# Method in brief: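 Erythrocytes infected with P. falciparum (0.3% parasitemia, 2.5% hematocrit) incubated with compounds 72 h at 37 C, 5% CO2. Lysis with saponin/Triton buffer containing SYBR Green I, overnight at room temperature in the dark; DNA fluorescence (485/535 nm) normalised to 0.29 uM artemisinin and DMSO.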
# [4] = qHTS profiling for inhibitors of Plasmodium falciparum (DD2) proliferation (AID 743323; call rule not given here); details: lower = more inhibition; at 28.7 µM (top of the series)
# Method in brief: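 P. falciparum Dd2-infected erythrocytes (0.3% parasitemia, 2.5% hematocrit) exposed 72 h at 37 C, 5% CO2. Lysis with SYBR Green, overnight at room temperature, fluorescence 485/535 nm; normalized to 0.29 uM artemisinin and DMSO.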
# [5] = qHTS profiling for inhibitors of Plasmodium falciparum (HB3) proliferation (AID 743324); details: Plasmodium falciparum HB3 blood-stage proliferation; at 28.7 µM (top of the series);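 further: 100% = DMSO vehicle wells and 0% = artemisinin-treated control wells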
# Method in brief: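 P. falciparum HB3 grown in erythrocytes (0.3% parasitemia, 2.5% hematocrit final) with compound for 72 h at 37 C, 5% CO2. Parasite DNA detected by SYBR Green after saponin/triton lysis overnight; normalized to 0.29 uM artemisinin and DMSO.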
# [6] = qHTS Assay for Identifying Gametocytocidal Compounds (AID 743244); further: potency means the concentration at half of the fitted maximal effect;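 on max response: on the % scale 0 is the no-effect control and ±100 the full control effect; actives lower the fluorescent signal which means gametocytes are killed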; details: P. falciparum 3D7 stage III-V gametocytes, alamarBlue, 72 h; max response: stronger effect = lower value
# Method in brief: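 Viability read-out was resazurin reduction (alamarBlue, 24 h) measured at Ex 525/Em 598 nm. Beforehand, late-stage (III-V) 3D7 P. falciparum gametocytes at 20,000 cells/well were incubated with compound 72 h at 37C under 5% CO2.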
# [7] = biological target: Arylsulfatase A (Homo sapiens) (UniProt P15289); test: qHTS screen for enhancers of Arylsulfatase A (ASA1): LOPAC Validation Assay (AID 720538); details: ASA enzyme activity, LOPAC qHTS enhancer assay; series mostly up to 57.5 µM; further: 0% is about no effect
# Method in brief: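 SV40-transformed fibroblasts from an MLD patient (ASA-I179S) were treated with compound for 48 h at 37 C. They were then lysed with 0.5 mM pNCS substrate (final) for 14 h at room temperature and stopped with NaOH; signal read by fluorescence (Ex 525/Em 598 nm), with increase denoting enhanced activity.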
# [8] = qHTS for compounds that reverse cellular toxicity of Amyloid beta (A-beta) peptide in yeast: LOPAC Validation Assay (AID 720559); details: yeast expressing A-beta; series mostly up to 46.1 µM;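 further: plate controls were DMSO for no effect and equimolar ferric chloride plus clioquinol rescue for full effect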
# Method in brief: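 Yeast expressing toxic A-beta grown with pinned compounds at 30 C for 48 hr. Growth measured as absorbance at 600 nm; data normalized to DMSO and to an equimolar FeCl3/clioquinol mixture as positive control.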
# [9] = qHTS for Activators of Parkin Expression: LOPAC Validation Assay (NLuc Reporter) (AID 720572;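 further: 0% = DMSO and 100% = positive control compound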); details: Parkin promoter NanoLuc reporter cells, luminescence; series mostly up to 46.1 µM
# Method in brief: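 Neuronal cells with a Parkin promoter-driven FLuc/NLuc coincidence reporter were treated 24 h at 37 C in 7-point dose response (LOPAC). NLuc luminescence read after FLuc; signals normalized to DMSO and positive control (100%).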
# [10] = qHTS for Activators of Parkin Expression: LOPAC Validation Assay (FLuc Reporter) (AID 720573;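 further: 0% = DMSO and 100% = positive control compounds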); details: Cell line, PRKN promoter firefly luciferase reporter; series mostly up to 46.1 µM
# Method in brief: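 Neuronal cell line stably expressing FLuc/NLuc coincidence reporter under the Parkin promoter, 1,500 cells/well, dosed 24 h after seeding in 7-point series for 24 h at 37 C. FLuc luminescence read; normalized to DMSO and positive control (100%).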
# Sequence of Tyrosine-protein kinase Yes (Homo sapiens) (P07947 whole entry, looked up): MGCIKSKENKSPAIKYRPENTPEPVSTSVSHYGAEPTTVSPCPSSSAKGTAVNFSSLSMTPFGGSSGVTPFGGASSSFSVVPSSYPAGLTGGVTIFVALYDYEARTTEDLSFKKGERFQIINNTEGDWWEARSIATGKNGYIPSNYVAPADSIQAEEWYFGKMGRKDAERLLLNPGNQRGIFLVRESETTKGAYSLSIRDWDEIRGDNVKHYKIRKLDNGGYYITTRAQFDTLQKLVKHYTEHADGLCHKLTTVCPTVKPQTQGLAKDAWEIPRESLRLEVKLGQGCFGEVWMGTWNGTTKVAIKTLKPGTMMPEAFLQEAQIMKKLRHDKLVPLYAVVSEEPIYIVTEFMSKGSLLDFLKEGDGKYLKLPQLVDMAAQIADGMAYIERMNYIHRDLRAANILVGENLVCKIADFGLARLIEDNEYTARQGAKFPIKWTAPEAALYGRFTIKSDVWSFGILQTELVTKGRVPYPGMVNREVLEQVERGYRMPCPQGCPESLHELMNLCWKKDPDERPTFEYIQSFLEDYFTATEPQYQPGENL
# Sequence of Arylsulfatase A (Homo sapiens) (P15289 whole entry, looked up): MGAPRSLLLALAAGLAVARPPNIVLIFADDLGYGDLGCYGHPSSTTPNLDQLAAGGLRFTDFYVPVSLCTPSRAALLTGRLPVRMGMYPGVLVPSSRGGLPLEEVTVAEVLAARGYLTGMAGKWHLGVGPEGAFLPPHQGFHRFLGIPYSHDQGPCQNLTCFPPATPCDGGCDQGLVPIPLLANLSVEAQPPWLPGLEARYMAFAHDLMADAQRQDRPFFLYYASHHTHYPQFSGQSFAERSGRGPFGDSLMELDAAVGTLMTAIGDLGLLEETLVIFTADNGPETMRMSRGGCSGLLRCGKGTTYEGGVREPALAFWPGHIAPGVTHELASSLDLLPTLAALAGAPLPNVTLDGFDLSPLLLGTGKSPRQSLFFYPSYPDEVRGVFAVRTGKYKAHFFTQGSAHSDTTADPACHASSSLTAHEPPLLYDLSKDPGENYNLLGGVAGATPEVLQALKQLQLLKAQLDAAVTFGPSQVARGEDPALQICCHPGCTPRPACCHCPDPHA
smiles,measurement,setting,value
CO[C@H]1C[C@@H]2CC[C@@H](C)[C@@](O)(O2)C(=O)C(=O)N2CCCC[C@@H]2C(=O)O[C@H]([C@H](C)C[C@@H]2CC[C@H](OCCO)[C@H](OC)C2)CC(=O)[C@H](C)C=C(C)[C@@H](O)[C@@H](OC)C(=O)[C@H](C)C[C@H](C)C=CC=CC=C1C,Potency,[1],inactive
same,outcome,[2],inactive
same,remaining parasite growth % (stronger effect = lower value),[3],-1.41%
same,"activity, percent of control",[4],-0.639%
same,"remaining proliferation (% of control), lower = more inhibition",[5],-1.24%
COc1cc(N2CCC(N3CCN(C)CC3)CC2)ccc1Nc1ncc(Cl)c(Nc2ccccc2S(=O)(=O)C(C)C)n1,outcome,[2],inactive
same,Potency,[6],4.69 µM (active)
same,remaining parasite growth % (stronger effect = lower value),[3],-0.393%
same,"activity, percent of control",[4],0.218%
same,"remaining proliferation (% of control), lower = more inhibition",[5],-1.09%
COc1cc(Nc2ncc(F)c(Nc3ccc4c(n3)NC(=O)C(C)(C)O4)n2)cc(OC)c1OC,outcome,[2],inactive
same,max response,[6],23.2% (inactive)
same,remaining parasite growth % (stronger effect = lower value),[3],83%
same,"activity, percent of control",[4],89.1%
same,"remaining proliferation (% of control), lower = more inhibition",[5],58.2%
COc1ncc(-c2ccc3nccc(-c4ccnnc4)c3c2)cc1NS(=O)(=O)c1ccc(F)cc1F,outcome,[2],inactive
same,Potency,[6],0.935 µM (active)
same,remaining parasite growth % (stronger effect = lower value),[3],-1.12%
same,"activity, percent of control",[4],-0.177%
same,"remaining proliferation (% of control), lower = more inhibition",[5],-1.02%
CC(C)(C)C(=O)Oc1ccc2c(c1)nc(NC(=O)c1cccc([N+](=O)[O-])c1)n2CCCO,outcome,[2],inactive
same,max response,[6],2.9% (inactive)
same,remaining parasite growth % (stronger effect = lower value),[3],92%
same,"activity, percent of control",[4],82%
same,"remaining proliferation (% of control), lower = more inhibition",[5],53.3%
CN(C)C1CCN(C(=O)c2ccc(NC(=O)Nc3nc(N4CCOCC4)nc(N4CCOCC4)n3)cc2)CC1,outcome,[2],inactive
same,Potency,[6],23.5 µM (active)
same,remaining parasite growth % (stronger effect = lower value),[3],0.246%
same,"activity, percent of control",[4],2%
same,"remaining proliferation (% of control), lower = more inhibition",[5],2.09%
COc1cccc2c1CCCC2CCCN1CCN(C2CCCCC2)CC1 (configuration not stated),Potency,[1],inactive
same,outcome,[2],inactive
same,remaining parasite growth % (stronger effect = lower value),[3],-0.577%
same,"activity, percent of control",[4],3.08%
same,"remaining proliferation (% of control), lower = more inhibition",[5],1.97%
CN1CCN(CCOc2cc(OC3CCOCC3)c3c(Nc4c(Cl)ccc5c4OCO5)ncnc3c2)CC1,outcome,[2],inactive
same,Potency,[6],18.7 µM (active)
same,remaining parasite growth % (stronger effect = lower value),[3],0.208%
same,"activity, percent of control",[4],1.7%
same,"remaining proliferation (% of control), lower = more inhibition",[5],-0.659%
OC[C@H]1O[C@@H](n2cnc3c2NC=NC[C@@H]3O)C[C@H]1O,Potency,[1],21.8 µM (active)
same,outcome,[2],inactive
same,max response,[6],12.6% (inactive)
same,remaining parasite growth % (stronger effect = lower value),[3],97.1%
same,"activity, percent of control",[4],106%
same,"remaining proliferation (% of control), lower = more inhibition",[5],99.7%
O=C(Nc1cc(Cl)cc2c1[nH]c1cnccc12)c1cccnc1,Potency,[1],inactive
same,outcome,[2],inactive
same,max response,[6],1.52% (inactive)
same,remaining parasite growth % (stronger effect = lower value),[3],-0.264%
same,"activity, percent of control",[4],7.04%
same,"remaining proliferation (% of control), lower = more inhibition",[5],0.746%
CS(=O)c1ccc(-c2nc(-c3ccc(F)cc3)c(-c3ccncc3)[nH]2)cc1 (configuration not stated),outcome,[2],inactive
same,max response,[6],1.2% (inactive)
same,"remaining proliferation (% of control), lower = more inhibition",[5],20.3%
COc1cc2nc(-c3ccc(N4CCN(C)CC4)cc3)nc(NCCN3CCOCC3)c2cc1OC,Potency,[1],inactive
same,outcome,[2],inactive
same,Potency,[6],11.8 µM (active)
same,remaining parasite growth % (stronger effect = lower value),[3],-1.55%
same,"activity, percent of control",[4],-0.313%
same,"remaining proliferation (% of control), lower = more inhibition",[5],-0.898%
CCOC(CN1C(=O)[C@](CC(=O)Nc2ccc(C)cc2)(NC(=O)Nc2ccc(C)cc2)c2ccccc21)OCC,Potency,[1],inactive
same,outcome,[2],inactive
same,remaining parasite growth % (stronger effect = lower value),[3],4.05%
same,"activity, percent of control",[4],23.7%
same,"remaining proliferation (% of control), lower = more inhibition",[5],10.1%
CC(=O)Nc1ccc([C@H](C)C(=O)Nc2ncc(C(C)C)s2)cc1,outcome,[2],inactive
same,max response,[6],12.4% (inactive)
same,remaining parasite growth % (stronger effect = lower value),[3],95.5%
same,"activity, percent of control",[4],101%
same,"remaining proliferation (% of control), lower = more inhibition",[5],93.4%
CC(=O)N(C)C1(c2ccccc2)CCN(CCC[C@]2(c3ccc(Cl)c(Cl)c3)CCCN(C(=O)c3ccccc3)C2)CC1,Potency,[1],inactive
same,outcome,[2],inactive
same,remaining parasite growth % (stronger effect = lower value),[3],-0.589%
same,"activity, percent of control",[4],-0.455%
same,"remaining proliferation (% of control), lower = more inhibition",[5],-1.35%
O=C(N[C@@H](c1ccccc1)[C@@H]1CCCCN1)c1cccc(C(F)(F)F)c1Cl,Potency,[1],inactive
same,outcome,[2],inactive
same,Potency,[6],18.7 µM (active)
same,remaining parasite growth % (stronger effect = lower value),[3],52.4%
same,"activity, percent of control",[4],16.6%
same,"remaining proliferation (% of control), lower = more inhibition",[5],29.7%
CC(C)(C)c1ccc(C(O)CCCN2CCC(C(O)(c3ccccc3)c3ccccc3)CC2)cc1 (configuration not stated),outcome,[7],inactive
same,outcome,[8],inactive
same,Potency,[9],inactive
same,Potency,[10],inactive
CC(C)(C)c1cc(C(=O)O)c(NC(=O)Nc2ccc3[nH]ncc3c2)s1,Potency,[1],inactive
same,outcome,[2],inactive
same,max response,[6],39.1% (inactive)
same,remaining parasite growth % (stronger effect = lower value),[3],97%
same,"activity, percent of control",[4],95.5%
same,"remaining proliferation (% of control), lower = more inhibition",[5],70.8%

# Reference: PubChem BioAssay (NCATS)
